Screening data deposited in PubChem BioAssay by National Center for Advancing Translational Sciences (NCATS).
Compounds with a hit are over-represented: about 6.2% of the library has one in this group of screens.
Luc counter: Kinase-Glo luciferase inhibition (counter-screen); Q27757; Kinase-Glo luciferase, ATP luminescence, 8 min; Potency, µM (titrated, usually from 38.3 µM), hits mostly inhibitors; 0.28% of 200,000 active; also: nearly all actives have a fitted effect of over 60% in size
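Light output from Kinase-Glo luciferase with luciferin and 10 uM ATP in 50 mM imidazole pH 7.2, KCl, MgCl2, Tween 20, BSA; compound pin-delivered, 8-min ambient incubation, then luminescence read.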
RORgamma inh: inhibitors of mouse ROR gamma transcriptional activity; P51450; Drosophila S2 Gal4-RORgamma UAS-luciferase reporter, 20 h; Potency, µM (titrated, usually from 53.6 µM), actives largely listed as inhibitors; 5.4% of 310,000 active; AID 2551; also: nearly all actives have a fitted effect of over 60% in size
Target sequence (P51450 whole entry, looked up, the tested form may be a part): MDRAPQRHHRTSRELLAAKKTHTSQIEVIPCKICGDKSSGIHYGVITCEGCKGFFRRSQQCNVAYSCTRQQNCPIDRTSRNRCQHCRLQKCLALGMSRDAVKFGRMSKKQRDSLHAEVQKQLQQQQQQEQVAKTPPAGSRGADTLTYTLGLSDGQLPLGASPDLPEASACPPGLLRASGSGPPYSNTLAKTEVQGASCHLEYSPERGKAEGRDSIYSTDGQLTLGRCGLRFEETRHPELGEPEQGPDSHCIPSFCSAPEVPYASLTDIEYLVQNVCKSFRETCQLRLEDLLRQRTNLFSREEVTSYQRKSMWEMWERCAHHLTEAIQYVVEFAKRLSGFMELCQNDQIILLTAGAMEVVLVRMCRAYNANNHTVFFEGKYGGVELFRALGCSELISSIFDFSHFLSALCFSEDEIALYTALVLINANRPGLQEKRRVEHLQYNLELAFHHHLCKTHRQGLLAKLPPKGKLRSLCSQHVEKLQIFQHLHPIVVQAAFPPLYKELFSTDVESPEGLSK
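Luminescence from a UAS-regulated Photinus luciferase reporter in stably transfected Drosophila Schneider cells is measured; decreased signal marks ROR gamma inhibition. Fusion expression is induced by 700 uM copper sulfate for 20 hr.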
VP16 counter: inhibits Gal4-VP16 luciferase reporter, ROR gamma counter-screen. AID 2546. Drosophila S2 Gal4-VP16 UAS-luciferase, luminescence, 20 h. 3.5% of 310,000 active. Potency, µM (titrated, usually from 53.6 µM), most hits filed as inhibitors;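 also: Gal4-VP16 expression switched on by copper sulfate through the metallothionein promoter; nearly all actives have a fitted effect of over 50% in size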
Hits are given with their value; [ ] = remark or other dose. Calls follow the shape of the dose curve; as a rule, active = well fitted curve in the direction sought with a large enough effect; inconclusive = small, poorly fitted or top-dose-only effect, or another doubt; inactive = no such curve, though single readings can be large; an effect the other way counts as inactive or inconclusive.

For O=C(Oc1ccccc1)N1CCC[C@@]2(CCN(c3ccccn3)C2)C1 the results were Luc counter inactive, RORgamma inh inactive and VP16 counter inactive.
Screening O=C(Nc1nccs1)C1CCN(S(=O)(=O)c2ccc(F)cc2)CC1 returned RORgamma inh inactive and VP16 counter inactive.
Screening CCC(=O)Nc1cccc(-c2ccc(N3CCC(C)CC3)nn2)c1 returned RORgamma inh 2.51µM and VP16 counter 3.98µM.
For CC(CC(=O)NCc1ccccc1)C1CCCO1 (stereo not drawn) the results were Luc counter inactive, RORgamma inh inactive and VP16 counter inactive.
`COc1ccc([C@]23Cc4ccccc4C(O2)C2=C(O3)C(=O)c3ccccc3C2=O)cc1` gave RORgamma inh inactive[10 µM] and VP16 counter inactive[10 µM].
For COc1cnc(-c2ccccn2)nc1N(C)c1ccccc1 the results were RORgamma inh 7.94µM and VP16 counter inconclusive.
`O=C(Nc1ccncc1)c1ccc(NS(=O)(=O)c2ccc3[nH]c(=O)[nH]c3c2)cc1` gave RORgamma inh inactive and VP16 counter inactive.
`Cc1ccc(S(=O)(=O)c2ncccc2[N+](=O)[O-])cc1` gave RORgamma inh 5.6µM and VP16 counter 5.6µM.
Screening O=S(=O)(Nc1cccnc1Cl)c1ccc(F)cc1 returned RORgamma inh inactive and VP16 counter inactive.
For CCn1c(C(=O)N2CCCC(C(=O)NCCc3ccc(C)cc3)C2)cc2sccc21 (stereo not drawn) the results were Luc counter inactive, RORgamma inh inconclusive and VP16 counter inactive.
Cc1cc(C)c(C#N)c(Cl)n1 was read as Luc counter inactive, RORgamma inh inactive[10 µM] and VP16 counter inactive.
`Cc1ccc2cc(/C=N/NC(=O)c3ccc(F)cc3)c(Cl)nc2c1` gave Luc counter inactive, RORgamma inh inactive and VP16 counter inactive.
For Cc1cccc(OCCCc2c(C)n[nH]c2C)c1 the results were Luc counter inactive, RORgamma inh 11.2µM and VP16 counter inactive.
`O=C(/C=C/c1ccc(O)c(O)c1)c1ccc(O[C@@H]2O[C@H](CO)[C@@H](O)[C@H](O)[C@H]2O)c(O)c1O` gave RORgamma inh inactive and VP16 counter inactive.
O=C(O)/C(=C\c1ccco1)NC(=O)c1ccccc1 was read as Luc counter inactive, RORgamma inh inactive[10 µM] and VP16 counter inactive.
COc1ccc(C(=O)Nc2ccc3c(c2)nc(CCNC(=O)c2ccco2)n3C)cc1 was read as RORgamma inh inactive and VP16 counter inactive.
Screening COc1ccc(C(=O)Nc2cc(-c3ccc(C)cc3)no2)cc1 returned RORgamma inh 3.2µM and VP16 counter inactive.
`CC(/C=C/c1ccccc1)=N/NC(=O)c1cc([N+](=O)[O-])cc([N+](=O)[O-])c1` gave Luc counter inactive, RORgamma inh 0.178µM and VP16 counter 0.178µM.
For FC(F)(F)c1nc2ccccc2nc1N/N=C\c1ccccc1 the results were Luc counter inactive, RORgamma inh 3.5µM and VP16 counter 13µM.
CC(=O)OCC1OC(OCc2cn(C[C@H]3CC[C@H](Cn4cc(COC5OC(COC(C)=O)C(OC(C)=O)C(OC(C)=O)C5OC(C)=O)nn4)O3)nn2)C(OC(C)=O)C(OC(C)=O)C1OC(C)=O (stereo partly drawn) was read as RORgamma inh inactive and VP16 counter inactive.
Cc1cc2cc(CNC(=O)Nc3ccccc3)ccc2n1C was read as Luc counter inactive, RORgamma inh inconclusive and VP16 counter inactive.
For Cc1cc(C)c2nc(N3CCCN(C(=O)c4ccco4)CC3)c(C#N)cc2c1 the results were Luc counter inactive, RORgamma inh inconclusive and VP16 counter inconclusive.
CCCCn1c(CCn2nc(C)c(Br)c2C)n[nH]c1=S was read as Luc counter inactive, RORgamma inh 11µM and VP16 counter inconclusive.
Screening Cc1ccc(-c2ccc(C#N)c(=O)n2CC(=O)N(C)C)cc1 returned RORgamma inh inactive and VP16 counter inactive.
`CC12CCC=CC1C(c1ccc(F)c(Br)c1)N(Cc1ccccc1)C2=O` (stereo not drawn) gave RORgamma inh inactive and VP16 counter inactive.
N#CCCCSc1nnc(-c2ccccn2)o1 was read as Luc counter inactive, RORgamma inh inactive and VP16 counter inactive.
For CCOc1ccc(C(=O)NCC2OCCc3ccccc32)cc1 (stereo not drawn) the results were Luc counter inactive, RORgamma inh inactive and VP16 counter inactive.
`CC1=NN(C(=O)CCc2ccc3c(c2)OCO3)C(O)(C(F)(F)F)C1` (stereo not drawn) gave Luc counter inactive, RORgamma inh 4.47µM and VP16 counter 2.24µM.
Screening c1ccc(-c2noc(-c3ccc4c(c3)OCO4)n2)nc1 returned Luc counter 2.8µM, RORgamma inh 3.2µM and VP16 counter 3.2µM.
For COc1ccc(C(=O)Nc2cc(OC)cc3cccnc23)cc1 the results were RORgamma inh inactive and VP16 counter inactive.
CC(=O)c1ccc2noc(-c3cccc(C)c3)c2c1 was read as Luc counter inactive, RORgamma inh inactive and VP16 counter inactive.
COCC(=O)N1CCC2(CC1)CN(Cc1ccc(C#N)cc1)C2 was read as Luc counter inactive, RORgamma inh inactive and VP16 counter inactive.
Screening CCNc1nc(NCC)nc(Oc2ccc(C(=O)OC)cc2)n1 returned RORgamma inh inactive and VP16 counter inactive.
For CC(C)(C)C(=O)NC(=S)NNC(=O)c1ccncc1 the results were Luc counter inactive, RORgamma inh inconclusive and VP16 counter inactive[10 µM].
CCN1CCN(c2ccc(S(=O)(=O)N3CCOCC3)cc2NC(=O)COc2ccc(F)cc2Cl)CC1 was read as RORgamma inh inactive and VP16 counter inactive.
Screening CCN(Cc1ccccc1)C(=S)NC(=O)c1ccccc1Br returned RORgamma inh 0.79µM and VP16 counter 1.1µM.
COc1ccc(-c2[nH]ncc2CN2CCC(N3CCSCC3)CC2)c(F)c1 was read as Luc counter inactive, RORgamma inh inactive and VP16 counter inactive.
O=C1CN(C(=O)C2CCCC2)CCN1 was read as Luc counter inactive, RORgamma inh inactive and VP16 counter inactive.
Cc1ccc(OCC(=O)N2N=C(c3cccnc3)CC2(O)C(F)(F)F)cc1C (stereo not drawn) was read as Luc counter inactive, RORgamma inh inactive and VP16 counter inconclusive.
`COC(=O)c1cnn(-c2ccccc2)c1C(OC)OC` gave RORgamma inh inconclusive and VP16 counter inactive.
`COc1cccc(/C=N/Nc2cc(Cl)nc(C)n2)c1O` gave Luc counter inactive, RORgamma inh 0.501µM and VP16 counter 2.82µM.
O=C(N/C(=C\c1ccc(-c2ccccc2)o1)C(=O)N1CCOCC1)c1ccccc1 was read as Luc counter inactive, RORgamma inh inactive and VP16 counter inactive.
`CC(C)CNC(=S)NNC(=O)CC(C)O` (stereo not drawn) gave Luc counter inactive, RORgamma inh inactive and VP16 counter inactive.
`CN(C)c1ccc(C(=O)OCC(=O)NC2CCCCC2)cc1` gave Luc counter inactive, RORgamma inh inactive and VP16 counter inactive.
COc1cc(/C=C/c2nc3ccccc3s2)cc(OC)c1O was read as Luc counter inactive, RORgamma inh inactive and VP16 counter inactive.
For O=C(Cc1ccccc1)Nc1ccc(N2CCCCC2)cc1 the results were Luc counter inactive, RORgamma inh inactive and VP16 counter inactive.
`COc1cc(/C=N/NC(=O)c2ccc3c(c2)OCCO3)cc(Br)c1O` gave RORgamma inh 16µM and VP16 counter inconclusive.
